Experimental data as given in PubChem BioAssay (EPA / NIEHS).
Results filed as inconclusive are left out. Active and inactive are the calls of the source. The calls were made as follows, unless noted: active = hit-call score of the fitted dose curve at least 0.9, where 1 is the maximum; inconclusive = response in the unintended direction; inactive = score below 0.9.

Legend:
[1] = Tanguay_ZF_120hpf_PE_legacy: (Legacy) Oregon State University Tanguay Lab 120 Hour Post-fertilization zebrafish Assay for Pericardial Edema (AID 2283640)
How it was run: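 Tropical 5D wild-type zebrafish embryos were exposed statically to 120 hpf at 28C, sealed and foil-covered, in 0.64% DMSO final. Pericardial edema was scored present/absent by brightfield microscopy; dead embryos were not scored.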

[2] = Tanguay_ZF_120hpf_PFIN_legacy: (Legacy) Oregon State University Tanguay Lab 120 Hour Post-fertilization zebrafish Assay for Pectoral Fin Malformation (AID 2283648);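 also: each larva judged yes or no for fin defect by brightfield with dead larvae skipped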
How it was run: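 Tropical 5D wild-type embryos, dechorionated with pronase at 4 hpf, were placed singly in wells at 6 hpf and statically exposed until 120 hpf at 28C, sealed and dark, with 0.64% (vol/vol) final DMSO; pectoral fin malformation scored present/absent.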

[3] = Tanguay_ZF_120hpf_CFIN_legacy: (Legacy) Oregon State University Tanguay Lab 120 Hour Post-fertilization zebrafish Assay for Caudal Fin Malformation (AID 2283649)
How it was run: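 Tropical 5D wild-type embryos, dechorionated with pronase at 4 hpf, were placed singly in wells at 6 hpf and statically exposed to compound at 28C until 120 hpf (0.64% DMSO). Caudal fin malformation was scored present/absent by brightfield microscopy.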

[4] = Tanguay_ZF_120hpf_CIRC_legacy: (Legacy) Oregon State University Tanguay Lab 120 Hour Post-fertilization zebrafish Assay for Circulatory Malformation (AID 2283651)
How it was run: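 Read-out: presence or absence of circulatory malformation at 120 hpf, scored by brightfield microscopy, fitted in the gain-of-signal direction against DMSO baseline. Wild-type 5D larvae were exposed from 6 hpf after enzymatic chorion removal.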

[5] = Tanguay_ZF_120hpf_SWIM_legacy: (Legacy) Oregon State University Tanguay Lab 120 Hour Post-fertilization zebrafish Assay for Swim Bladder Malformation (AID 2283654);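 also: swim bladder malformation in each larva scored yes or no under brightfield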
How it was run: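 Dechorionated Tropical 5D wild-type embryos, placed singly from 6 hpf, were statically exposed at 28C to 120 hpf with 0.64% DMSO final; swim bladder malformation was scored present/absent by brightfield microscopy, gain of signal relative to DMSO controls.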

[6] = Tanguay_ZF_120hpf_TRUN_legacy: (Legacy) Oregon State University Tanguay Lab 120 Hour Post-fertilization zebrafish Assay for Truncated Body (AID 2283655)
How it was run: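 Tropical 5D wild-type embryos, dechorionated with pronase at 4 hpf, were placed singly in wells at 6 hpf and statically exposed at 28C until 120 hpf, final DMSO 0.64%. Truncated body was scored present/absent by brightfield microscopy.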

[7] = Tanguay_ZF_120hpf_NC_legacy: (Legacy) Oregon State University Tanguay Lab 120 Hour Post-fertilization zebrafish Assay for Notochord and Tail Malformation (AID 2283656)
How it was run: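 Dechorionated Tropical 5D wild-type zebrafish embryos, one per well from 6 hpf, statically exposed to 120 hpf at 28C in 0.64% DMSO final. Notochord distortion scored present/absent by brightfield; dead embryos excluded.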

[8] = Tanguay_ZF_120hpf_TR_legacy: (Legacy) Oregon State University Tanguay Lab 120 Hour Post-fertilization zebrafish Assay for Touch Response (AID 2283667)
How it was run: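 Tropical 5D wild-type zebrafish embryos were exposed statically in sealed, foil-covered plates at 28C until 120 hpf, with 0.64% (vol/vol) final DMSO. Touch response was scored as present or absent; embryos that died were not scored.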

[9] = STM_H9_OrnithineISnorm_perc: Stemina devTOX quickPredict H9 human embryonic stem cell (hESC)-based Assay for Ornithine (ORN) Metabolite Biomarker, Normalized (AID 2283712; active = hit-call score of the fitted dose curve at least 0.9, where 1 is the maximum; inactive = score below 0.9;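 also: ornithine released into spent medium during last day measured by mass spectrometry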)
How it was run: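 H9 human embryonic stem cells kept pluripotent receive test chemical over 72 h, refreshed daily by media exchange. Media from the closing 24 h is deproteinized and analysed by UPLC-HRMS on an amide column; ornithine signal is scaled to labelled standard and vehicle.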

[10] = Tanguay_ZF_120hpf_SOMI_legacy: (Legacy) Oregon State University Tanguay Lab 120 Hour Post-fertilization zebrafish Assay for Somite Malformation (AID 2283647)
How it was run: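 Tropical 5D wild-type zebrafish embryos, dechorionated with pronase at 4 hpf, were placed singly at 6 hpf and statically exposed until 120 hpf at 28C in 0.64% DMSO. Somite malformation was scored present/absent by brightfield microscopy versus DMSO.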

[11] = Tanguay_ZF_120hpf_PIG_legacy: (Legacy) Oregon State University Tanguay Lab 120 Hour Post-fertilization zebrafish Assay for Pigmentation Malformation (AID 2283650)
How it was run: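 Tropical 5D wild-type zebrafish embryos, dechorionated with pronase at 4 hpf, were exposed singly from 6 hpf to 120 hpf statically at 28C in sealed, dark plates with 0.64% DMSO; pigmentation scored present/absent by brightfield microscopy, fitted against DMSO.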

[12] = Tanguay_ZF_120hpf_BRAI_legacy: (Legacy) Oregon State University Tanguay Lab 120 Hour Post-fertilization zebrafish Assay for Brain Malformation (AID 2283641)
How it was run: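 Tropical 5D wild-type zebrafish embryos were exposed statically in sealed, foil-covered plates at 28C until 120 hpf, with 0.64% (vol/vol) final DMSO. Brain malformation was scored present/absent by brightfield microscopy, relative to DMSO baseline.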

[13] = test system: Thyroperoxidase (TPO), gene 54314; assay: CCTE_Simmons_AUR_rTPO: CCTE's Amplex UltraRed Assay for Thyroperoxidase (TPO) Inhibition, Simmons Lab (AID 2283662);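 as to AC50: potency for loss of signal meaning inhibition of peroxidase activity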
How it was run: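 Endpoint is decreased Amplex UltraRed fluorescence after a 30-min, 37C reaction of rat thyroid microsomes with 300 uM H2O2. Eight test concentrations (5 nM–87.5 uM final) in 0.5% DMSO, three biological replicates each.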

[14] = CCTE_Simmons_CellTiterGLO_HEK293T: Viability Assessment in CCTE's Assays for Thyroperoxidase (TPO) Inhibition, Simmons Lab (AID 2283665);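 also: cells exposed to compound for 24 h before readout; actives reduce ATP signal below DMSO vehicle meaning cytotoxicity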
How it was run: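 HEK293T, 10 000 cells/well, DMEM + 1% FBS; 8-pt titration 5 nM–87.5 uM [final], 0.5% DMSO; 24 hr, 37C, 5% CO2; CellTiter-Glo luminescence; n=3 biological replicates.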

[15] = CCTE_Padilla_ZF_144hpf_TERATOSCORE: (Legacy) CCTE's 144 Hour Post-fertilization zebrafish Assay Teratoscore, Padilla Lab (AID 2283679; active = hit-call score of the fitted dose curve at least 0.9, where 1 is the maximum; inactive = score below 0.9;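 as to AC50: zebrafish embryos with chorions exposed by immersion from 6-8 hpf to 5 dpf with daily renewal; teratogenicity score from eye scoring of death hatching and malformations at 144 hpf; higher score means more developmental defects relative to DMSO baseline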)
How it was run: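 Larvae scored by eye at 144 hpf for death, hatching and malformations after a day in clean Hanks'. Before that, daily-renewed exposure at 80 uM (0.4% DMSO, 26C) from roughly 6-8 hpf through 5 dpf, 4 embryos per chemical.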

SMILES | outcome [1] | outcome [2] | outcome [3] | outcome [4] | outcome [5] | outcome [6] | outcome [7] | outcome [8] | AC50 [9] | outcome [10] | outcome [11] | outcome [12] | outcome [13] | AC50 [14] | AC50 [15] | AC50 [13] | outcome [15] | outcome [9]
NC(=O)Cn1c(=O)cc(CCN2CCN(c3nccc4sccc34)CC2)c2ccc(F)cc21 | inactive | inactive | inactive | inactive | inactive | inactive | inactive | inactive | 0.0187 µM (active) | – | – | – | – | – | – | – | – | –
CCCCOC(=O)CCCCCCCCC(=O)OCCCC | inactive | inactive | inactive | – | inactive | inactive | inactive | inactive | – | inactive | inactive | – | – | – | – | – | – | –
CN[C@H]1CC[C@@H](c2ccc(Cl)c(Cl)c2)c2ccc(S(N)(=O)=O)cc21 | – | inactive | inactive | – | inactive | inactive | inactive | inactive | – | – | inactive | inactive | inactive | 9.23 µM (active) | 61.9 µM (active) | – | – | –
c1cc(-c2ccncc2)ccn1 | inactive | inactive | – | inactive | inactive | – | inactive | inactive | – | – | inactive | inactive | – | – | – | – | – | –
Cc1c(C(=O)O)c(O)cc2c1C(=O)c1c(O)c([C@@H]3O[C@H](CO)[C@@H](O)[C@H](O)[C@H]3O)c(O)c(O)c1C2=O | inactive | inactive | inactive | – | inactive | inactive | inactive | inactive | – | inactive | inactive | – | – | 12.6 µM (active) | – | 2.65 µM (active) | inactive | inactive
CC1=C(/C=C/C(C)=C/C=C/C(C)=C/CO)C(C)(C)CCC1 | inactive | inactive | inactive | – | inactive | inactive | inactive | – | – | inactive | inactive | – | – | 12 µM (active) | 28.2 µM (active) | 28.6 µM (active) | – | inactive
